{
  "source": "PubChem BioAssay AID1508649",
  "about": "(National Center for Advancing Translational Sciences (NCATS), 2021)",
  "note": "Out of some 43,000 compounds screened, about 830 (1.9%) were called active. Entries that show only a call come without a potency. Inconclusive results (about 30%) are left out. The sample holds actives, similar compounds and a random draw of the others, so the mix is not that of the screen. The calls were made as follows: active = clear falling dose curves in both reporters; inconclusive = both reporters move, but less clearly or upward; inactive = either reporter flat; the % is the NLuc reporter signal. Potency is read from the fitted curve at half-maximal effect.",
  "data": [
    {"assay": "Cell-based coincidence reporter assay to measure PMP22 gene transcription in S16 Pmp22-F2sN cells - Primary screen", "conditions": "S16 Pmp22-F2sN Schwann cells (luciferase reporters placed in the Pmp22 gene), FLuc/NLuc coincidence luminescence, 24 h; series mostly up to 57.5 µM", "source_text": "Assay Provider: Jim Inglese Ph.D. National Center for Advancing Translational Science, National Institutes of Health, Rockville, MD CMT is a heterogeneous group of neurological disorders that affect approximately 1 in 2,500 people. In particular, the most common form of CMT, CMT1A is genetically linked to the duplication of the PMP22 gene which leads to Schwann cell overexpression, thus manifesting itself as a typical case of dose-sensitive diseases. To identify small molecule compounds that can mediate the expression of PMP22 we developed a phenotypic assay screening strategy by utilizing genome editing techniques to construct Schwann cell lines containing novel reporter technology to monitor the transcriptional or translational regulation of PMP22. For high sensitivity we use a bioluminescent reporter system embedded in the 3' UTR of the PMP22 gene (S16(c9) Pmp22-F2sN) to identify compounds that inhibit gene expression. […] We can further discriminate the effect of all transcriptionally active molecules on PMP22 translation or stability with an assay that incorporates a short NLuc peptide (HiBiT) at the C-terminus of expressed PMP22 (S16(f8) PMP22-HiBiT) allowing alpha complementation and luminescence detection of membrane-associated PMP22 protein. These assays were screened against the NCATS Sytravon Library Collection. Miniaturization of these assays to 1536-well plate format for quantitative high throughput screening (qHTS) yielded rich data sets immediately from the qHTS assay (S16(c9) Pmp22-F2sN), when compared with data from a cell viability assay (Cell TiterGlo) to identify compounds that decreased the output signals through cellular toxicity to streamline the selection process of actives for subsequent characterization using the HiBiT assay (S16(f8) PMP22-HiBiT).\nCell-based coincidence reporter assay to measure PMP22 gene transcription in S16 Pmp22-F2sN cells PROTOCOL TABLE (format as described by Inglese J, Shamu CE and Guy RK. 2007) SEQUENCE No. (e.g., 1, 2, 3, etc.); […] (e.g., Cells, Incubation, Reagent, etc.); VALUE and DESCRIPTION. 1. Cells. Add 500-1,000 cells in 4 uL in growth media (DMEM High Glucose, No Phenol Red media + 10% heat-inactivated FBS + 1% Pen/Strep supplemented media) per well into Greiner 1536-well white/solid bottom high base, TC-treated plates. 2. Compounds. Library compounds and controls added at 23nL per well, transferred by Pin Tool. 3. Incubation. Incubate plates at 37C, 5% CO2, 95% RH for 24 h. 4. Reagent. Add 3.5uL Nano-Glo Dual-Luciferase Reporter Assay System reagent 1: Lysis and FLuc reagent per well of Greiner 1536-well plates. 5. Incubation. Incubate plates at room temperature for 10 min., protect from light. 6. Detector. FLuc luminescence measured using CCD-based camera (Viewlux). 7. Reagent. Add 3.5uL Nano-Glo Dual-Luciferase Reporter Assay System reagent 2: Stop&Glo reagent per well of Greiner 1536-well plates. 8. Incubation. Incubate plates at room temperature for 10 min., protect from light. 9. Detector. NLuc luminescence measured using CCD-based camera (Viewlux). NOTES (numbers refer to Sequence numbers above; values are from representative experiments) 6. Luminescence Read #1 (FLuc): Clear filter; Exposure = 10 sec, Gain = High, Speed = Slow, Binning = 2X 9. Luminescence Read #2 (NLuc): Clear filter; Exposure = 1 sec, Gain = High, Speed = Slow, Binning = 2X REFERENCES: 1. Inglese J, Shamu CE and Guy RK, Reporting data from high throughput screening of small molecule libraries, Nature Chemical Biology, 2007, 3(8): 438-441. doi.org/10.1038/nchembio0807-438 2. Yasgar A, Shinn P, Jadhav A, Auld DS, Michael S, Zheng W, Austin CP, Inglese J and Simeonov A, Compound Management for Quantitative High-Throughput Screening. J. Assoc. Lab. Auto., 2008, 13: 79-89. doi: 10.1016/j.jala.2007.12.004", "values": [
      {"smiles": "Cc1cc(C)cc(-n2c(SCC(=O)NCC3CCCO3)nc3c([nH]c4ccccc43)c2=O)c1", "note": "(configuration not stated)", "Potency": "inactive"},
      {"smiles": "COc1ccc(CCNc2nc(-c3ccc(F)cc3)cc(C(F)(F)F)n2)cc1OC", "Potency": "inactive"},
      {"smiles": "O=c1c2cccnc2n(Cc2cccc(F)c2)c(=O)n1Cc1ccccc1Cl", "Potency": "inactive"},
      {"smiles": "Cc1ccc2oc(C(=O)Nc3ccc(S(=O)(=O)N4CCCCCC4)cc3)cc(=O)c2c1", "Potency": "inactive"},
      {"smiles": "Cc1cccc(C2CC(=O)Oc3c2c(=O)n(C)c2ccccc32)c1", "note": "(configuration not stated)", "Potency": "inactive"},
      {"smiles": "Cc1ccccc1CSc1nc2c([nH]c3ccccc32)c(=O)n1C", "Potency": "inactive"},
      {"smiles": "Cn1nnnc1SCCCNCc1ccc(Cl)cc1", "Potency": "inactive"},
      {"smiles": "NC(=O)CSc1nc2c(oc3ccccc32)c(=O)n1Cc1ccccc1", "Potency": "inactive"},
      {"smiles": "Cc1ccc(NC(=O)c2nc(S(=O)(=O)Cc3cccc(C)c3)ncc2Cl)cc1", "Potency": "4.22 µM (active)"},
      {"smiles": "O=C(NCc1ccccc1Cl)c1cccn1-c1nnc(N2CCCCC2)s1", "Potency": "inactive"},
      {"smiles": "CC1CCN(CCCNC(=O)CN2C(=O)CSc3ccc(S(=O)(=O)N4CCCCC4)cc32)CC1", "Potency": "inactive"},
      {"smiles": "Cc1ccc(C)c(N2CCN(C(=O)Cn3nc(C)c4sc5ccccc5c4c3=O)CC2)c1", "Potency": "inactive"},
      {"smiles": "CC(C)(C)c1ccc(C(=O)NCC(c2ccco2)S(=O)(=O)c2ccc(F)cc2)cc1", "note": "(configuration not stated)", "Potency": "15.8 µM (active)"},
      {"smiles": "Cc1ccc(CCNC(=O)c2nnc(Cc3cccc(F)c3)o2)cc1", "Potency": "inactive"},
      {"smiles": "CCOC(=O)c1c(NC(=O)c2cc(CC)on2)sc(C(C)=O)c1C", "Potency": "inactive"},
      {"smiles": "CCc1ccc(NC(=O)CSc2nc3c([nH]c4ccccc43)c(=O)n2-c2cccc(OC)c2)cc1", "Potency": "inactive"},
      {"smiles": "CSc1oc(-c2cccs2)nc1S(=O)(=O)c1ccc(Br)cc1", "Potency": "inactive"},
      {"smiles": "CCOC(=O)c1c(C)[nH]c(CCC(=O)NCCCN2CCN(c3cc(C)ccc3C)CC2)c1C", "Potency": "12.1 µM (active)"},
      {"smiles": "COc1ccccc1CCNC(=O)c1cccn1-c1nnc(N2CCCCC2)s1", "Potency": "inactive"},
      {"smiles": "COc1ccccc1-c1cc2nc(C)c(CCC(=O)NC3CCCCC3)c(C)n2n1", "Potency": "inactive"},
      {"smiles": "Cc1ccc(CSc2oc(-c3cccs3)nc2S(=O)(=O)c2ccc(C)cc2)cc1", "Potency": "inactive"},
      {"smiles": "COc1ccccc1Nc1c2c(nc3ccc(NC(=O)/C=C/c4cc(OC)c(OC)c(OC)c4)cc13)CCCC2", "Potency": "6.04 µM (active)"},
      {"smiles": "COc1ccc(CNC(=O)C2=Cc3cccc(OC)c3OC2)cc1OC", "Potency": "inactive"},
      {"smiles": "CCOC(=O)c1ccc(NC2=CC(c3ccc(OCC)cc3)N(c3ccc(C(=O)OCC)cc3)C2=O)cc1", "note": "(configuration not stated)", "Potency": "inactive"},
      {"smiles": "CCOC(=O)c1ccc(N2C(=O)c3n[nH]c(C)c3C2c2ccc(O)c(OC)c2)cc1", "note": "(configuration not stated)", "Potency": "7.51 µM (active)"},
      {"smiles": "CCC(C)c1ccc2oc(-c3ccc(NC(=O)c4cc5ccccc5o4)cc3)nc2c1", "note": "(configuration not stated)", "Potency": "inactive"},
      {"smiles": "CCC(=O)N1CCc2cc(S(=O)(=O)NC(CC(C)C)C(=O)NCCc3cccc(C)c3)ccc21", "note": "(configuration not stated)", "Potency": "inactive"},
      {"smiles": "CC1CCN(S(=O)(=O)c2ccc3c(c2)N(CC(=O)NCCc2ccccc2)C(=O)CO3)CC1", "Potency": "inactive"},
      {"smiles": "CCOC(=O)c1ccc(NC(=O)C2CC(=O)NC(=Nc3ccc(C)c(C)c3)S2)cc1", "note": "(configuration not stated)", "Potency": "inactive"},
      {"smiles": "CCc1ccc(NC(=O)c2cc(S(=O)(=O)N3CCCC(C)C3)cn2C)cc1", "note": "(configuration not stated)", "Potency": "inactive"},
      {"smiles": "Cc1cc(C)cc(NC(=O)Cc2csc(C)n2)c1", "Potency": "inactive"},
      {"smiles": "CC(CNC(=O)c1nnc(Cc2cccc(F)c2)o1)c1ccccc1", "note": "(configuration not stated)", "Potency": "inactive"},
      {"smiles": "CCOC(=O)c1ccc(NC(=O)c2nc(SCc3ccc(F)cc3)ncc2Cl)cc1", "Potency": "inactive"},
      {"smiles": "CC(=O)Nc1cc(C(=O)NCc2ccc(F)cc2)ccc1Sc1ccc(F)cc1", "Potency": "inactive"},
      {"smiles": "Cc1cccc(-n2c(SCC(N)=O)nc3c(oc4ccccc43)c2=O)c1", "Potency": "inactive"},
      {"smiles": "Cc1ccc2nc(COc3ccc(NC(=O)COc4ccccc4F)cc3)cc(=O)n2c1", "Potency": "inactive"},
      {"smiles": "O=C(CSc1oc(-c2ccc(F)cc2)nc1S(=O)(=O)c1ccc(Br)cc1)NC1CCCCC1", "Potency": "inactive"},
      {"smiles": "COc1ccc(-c2nc(S(=O)(=O)c3ccccc3)c(N3CCCCC3)o2)cc1", "Potency": "inactive"},
      {"smiles": "O=C(NCCc1ccccc1)c1ccc2c(c1)N(Cc1ccc(F)cc1)C(=O)c1ccccc1S2(=O)=O", "Potency": "inactive"},
      {"smiles": "COc1ccc(C)cc1N(C)C(=O)c1c(C)oc2ncnc(N3CCOCC3)c12", "Potency": "inactive"},
      {"smiles": "Cc1ccc(OCCSc2nc3ccc(NC(=O)COc4ccc(C)cc4)cc3s2)cc1", "Potency": "8.91 µM (active)"},
      {"smiles": "COc1cccc(NC(=O)N(Cc2cn(C)c3ccccc23)C2CCCCCC2)c1", "Potency": "10.6 µM (active)"},
      {"smiles": "CCOc1ccccc1NC(=O)Cn1nnc(C(=O)NCc2cccs2)c1N", "Potency": "0.401 µM (active)"},
      {"smiles": "COc1cccc(C(=O)N(Cc2cccc(Cl)c2)Cc2ccco2)c1", "Potency": "inactive"},
      {"smiles": "O=C(c1ccc2c(c1)N(Cc1ccccc1F)C(=O)c1ccccc1S2(=O)=O)N1CCOCC1", "Potency": "inactive"},
      {"smiles": "Cc1cccc(Nc2cc(C)nc(-n3nc(C)cc3C)n2)c1", "Potency": "9.15 µM (active)"},
      {"smiles": "Cc1ccccc1NC(=O)CCOc1ccccc1", "Potency": "inactive"},
      {"smiles": "CCOC(=O)c1scc(-c2ccccc2)c1S(=O)(=O)Nc1ccccc1F", "Potency": "inactive"},
      {"smiles": "O=C(CSc1nc(=O)n(Cc2cccnc2)c2c1CCC2)Nc1ccc(F)cc1F", "Potency": "inactive"},
      {"smiles": "Cc1nc2ccc(S(=O)(=O)NC(C(=O)NCc3ccccc3Cl)C(C)C)cc2s1", "note": "(configuration not stated)", "Potency": "inactive"},
      {"smiles": "Cc1ccc(C(=O)N2c3ncnn3C3(CCCCC3)[C@@H]3CCCC[C@@H]32)cc1", "Potency": "inactive"},
      {"smiles": "CCOC(=O)Cc1ccc(NC(=O)Nc2c[nH]c(=O)[nH]c2=O)cc1", "Potency": "inactive"}
    ]}
  ]
}
